# From PubChem BioAssay
# SKKanGAS inh: blocks kanamycin growth of S. pyogenes SKKanGAS strain; AID 1662; inhibition, % at 7.5 µM; 300,000 compounds, 1.3% hits; BacTiter-Glo, 6 h;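 active = mean replicate score, as percent of positive control median, at least 50; inconclusive = mean below 50 but one replicate at or above 50; inactive = mean and every replicate below 50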;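 also: strain carries kanamycin resistance gene driven by streptokinase promoter and grows in 40 µg/ml kanamycin; loss of luminescence reflects streptokinase promoter inhibition or plain growth inhibition; 0% = median of DMSO wells and 100% = positive control at its reference dose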
# Mdm2-MdmX inh: inhibitors of human Mdm2/MdmX interaction. O15151+Q00987. SaOS-2 split-luciferase Mdm2/MdmX complementation, luminescence. inhibition, % at 8 µM. 330,000 compounds, 3% hits. AID 485346;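 active = inhibition of at least 50% at 8 µM in the primary screen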
# MPTP block: inhibitors of mitochondrial permeability transition pore; isolated mouse mitochondria, Ca2+ swelling absorbance, 30 min; inhibition, % at 10 µM; 360,000 compounds, 1.4% hits;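 active = inhibition of 50% or more, scaled per plate between neutral and stimulator controls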;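 also: 0% = DMSO wells given calcium and 100% = 1 mM EGTA wells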
# Calb FLC: affects C. albicans growth with fluconazole | AID 1979 | growth inhibition, % (test concentration not listed) | 300,000 compounds, 0.57% hits | C. albicans CaCi-2 (fluconazole-resistant clinical isolate) + fluconazole, Alamar Blue growth, 48 h;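 active = growth inhibition above about 58% in most replicates, limit read from the data, passing the limit was not always enough; inconclusive = exactly half the replicates above a set limit; inactive = most replicates below a set limit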;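 also: all wells also contain fluconazole at 8 µg/ml as a sub-toxic cotreatment; 0% = median of DMSO wells and 100% = median of geldanamycin control wells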
# CSC inhib: blocks cancer stem cells; cancer stem cell-like cells viability, luminescence; inhibition, % at 7.5 µM; 300,000 compounds, 1.1% hits; AID 2717; in the data active = inhibition above about 75%; inconclusive = no clear call, values can overlap the other calls; tested in HMLE shEcad cells
# Beta apoptosis: beta cell apoptosis inhibition. AID 435005. INS-1E cytokine-induced death, ATP luminescence, 48 h; percent of positive-control rescue, neutral wells zero. protection from apoptosis, % (test concentration not listed). 300,000 compounds, 0.8% hits;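 active = Every replicate reaches about 75%, or at least half do and their mean reaches it too, limit read from the data; inconclusive = At least half of replicates reach the limit but their mean does not; inactive = Under half of replicates reach the limit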;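 also: 0% = cytokine-treated negative control wells and 100% = positive control rescue; higher means more ATP so stronger rescue from cytokine killing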
# Rh123 counter: membrane potential counter-screen of mitochondrial pore inhibitors | inhibition, % at 10 µM | 5,000 compounds, 78% hits | shares compounds with MPTP block | isolated mitochondria, Rhodamine 123 fluorescence; in the data active = inhibition above about 22%;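 also: 0% = DMSO vehicle and 100% = positive control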
# MPTP swell DR: MPTP inhibition, dose response swelling confirmation. 780 compounds, 58% hits. AID 651561. IC50, µM. isolated mitochondria swelling, absorbance. shares compounds with MPTP block; in the data active = IC50 below about 20 µM
# MPTP counter DR: MPTP inhibitor counter-screen activity, dose response; AID 651564; isolated mitochondria counterscreen, fluorescence read-out; shares compounds with MPTP block; IC50, µM; 780 compounds, 49% hits; in the data active = IC50 below about 80 µM
# * marks the source's active call; other numbers are inactive results; i = inactive; ? = inconclusive; · = not tested or not shown. Sampled rows, rich in hits. Any-hit rate of the full collection: about 5.4%.
SMILES,SKKanGAS inh,Mdm2-MdmX inh,MPTP block,Calb FLC,CSC inhib,Beta apoptosis,Rh123 counter,others
O=C(Cc1ccc(Cl)cc1)Nc1ccc(SC(F)F)cc1,0,-53,92*,16,34,0,105*,
Cc1cc(C)cc(NC(=O)Nc2ccc3c(c2)CCC3)c1,-2,35,53*,-13,32,6,94*,
COc1ccc(C(=O)CSc2nnc(-c3cc(C)cc(C)c3)o2)cc1,-2,11,1,14,5,-6,·,
Cn1c(=N)n(CC(O)c2cccc3ccccc23)c2ccccc21 (configuration not stated),-2,31,90*,1,-6,6,5,MPTP swell DR=3.4*;MPTP counter DR=37*
CCOc1ccc(S(=O)(=O)Nc2cnc3ccccc3c2)cc1,-2,-4,87*,9,·,39,90*,
c1ccc(-c2nc(-c3ccccn3)no2)cc1,-6,40,-1,-6,51,40,·,
O=S1(=O)c2cccc3cccc(c23)N1Cc1nnc(-c2ccccc2Br)o1,13,19,76*,7,15,0,47*,
Cc1ccc(S(=O)(=O)Nc2cc(C(C)C)c(O)cc2C)cc1,1,6,6,23,17,2,·,
CCc1ccccc1Nc1ccc(C(=O)O)cc1N,2,-13,62*,-1,·,-3,-4,MPTP swell DR=i;MPTP counter DR=>80
O=C(OCc1cn([C@H]2CN(C(=O)c3cccs3)[C@@H](c3ccccc3)C[C@@H]2O)nn1)c1ccccc1,·,·,-1,·,·,·,·,
COc1ccc(CCC(C)NC2CCCCCCC2)cc1 (configuration not stated),1,-47,1,-4,19,7,·,
CCCCn1cnc2c(Sc3c([N+](=O)[O-])ncn3C)nc(N)nc21,·,·,-2,·,·,·,·,
Cc1cc(C(=O)COC(=O)C2=NNC(=O)CC2)c(C)n1-c1ccccc1,2,23,-2,-14,·,·,·,
Cc1nn(-c2ccccc2)c(C)c1C(=O)OCC(=O)N(C)C1CCS(=O)(=O)C1 (configuration not stated),-5,5,0,-11,33,3,·,
NC(=O)c1ccc(C(=O)N/N=C(/Cc2ccccc2)c2ccccc2)cc1,7,31,1,-18,-8,-7,·,
Cc1ccccc1NC(=O)Nc1ccc(C(F)(F)F)cc1,9,-32,80*,-10,19,34,87*,
CCc1nc2ccc(C(=O)Nc3cccc(OCC(=O)N(C)C)c3)cn2c1N(CCN(C)C)CC1CC1,·,·,2,·,·,·,·,
CCCN1CCC(NC(=O)Nc2ccc(Br)cc2)CC1,-5,12,61*,18,-7,2,76*,
Oc1cccc(NC(=S)Nc2ccc(SC(F)F)cc2)c1,11,2,91*,4,-2,3,84*,
COc1ccc(NC(=S)NC(NC(=O)c2ccccc2Cl)C(Cl)(Cl)Cl)c([N+](=O)[O-])c1 (configuration not stated),23,-30,66*,-11,29,9,66*,
Cc1cc2n(n1)C(c1cn(-c3ccccc3)nc1C)Nc1ccccc1-2 (configuration not stated),-7,-3,0,3,2,8,·,
CCCCC(=O)N=c1sc2cc([N+](=O)[O-])ccc2n1C,3,-13,0,17,-8,3,·,
Cc1ccc(C(c2nnnn2C(C)(C)C)N(Cc2ccco2)Cc2cccs2)cc1 (configuration not stated),-4,35,6,2,2,7,·,
O=C(c1cc(C2CC2)nc2ccc(Br)cc12)N1N=C(C(F)F)CC1(O)C(F)F (configuration not stated),-2,20,75*,0,70,-7,84*,
COc1ccc(CN(C)CC(O)COC(c2ccc(OC)cc2)c2ccc(OC)cc2)cc1 (configuration not stated),3,33,1,5,·,10,·,
SMILES,SKKanGAS inh,Mdm2-MdmX inh,MPTP block,Calb FLC,CSC inhib,Beta apoptosis,Rh123 counter,others
CCOc1ccc(NC(=O)CC2C(=O)N(CC)C(=S)N2CCN2CCOCC2)cc1 (configuration not stated),-1,9,0,8,0,2,·,
COC(=O)[C@@]12C[C@@H](CC(=O)N3CCOCC3)C(=O)N(Cc3cccc4ccccc34)C1=CCC(C)(C)C2,·,·,2,·,·,·,·,
O=C(Nc1ccc(Oc2ccccc2)cc1)c1cnc2n(c1=O)CCS2,16,16,92*,-1,5,·,61*,
COc1ccc(C(=O)COC(=O)CSCc2c(C)noc2C)cc1OC,-4,3,-1,18,0,-9,·,
Clc1ccc(/C=C/c2nc3ccccc3[nH]2)cc1,17,-77,80*,-4,76*,31,85*,
CCOC(=O)C1(CCOc2ccccc2)CCN(Cc2cccn2-c2cccnc2)CC1,-6,21,1,-4,8,7,·,
CCN1C(=O)S/C(=C/c2ccc(Sc3nc4ccccc4[nH]3)o2)C1=O,-9,33,80*,10,17,13,76*,
COc1ccc(Cl)cc1NC(=S)NCCC(c1ccccc1)c1ccccc1,4,43,67*,?,45,-2,91*,
Cc1cc(C)n(-c2nc(NCC3CCCO3)c3c4c(sc3n2)COC(C)(C)C4)n1 (configuration not stated),10,24,·,5,-11,18,·,
O=C(Nc1ccc(Br)cc1)Nc1ccccc1F,-23,-226,80*,-21,16,8,90*,
O=[N+]([O-])c1ccc(O)c(C2CCCCC2)c1,·,·,88*,·,·,·,102*,
CCOC(=O)C1=C(Nc2ccccc2)CC(C)(O)C(C(=O)OCC)C1c1ccc(Br)cc1 (configuration not stated),7,24,59*,14,38,-1,-4,MPTP swell DR=>100;MPTP counter DR=>80
NCCOc1ccc(C23CC4CC(CC(C4)C2)C3)cc1,18,30,76*,-12,-10,24,-10,
S=C(NCc1cccnc1)Nc1ccc(Oc2ccccc2)cc1,-9,28,69*,-23,2,2,60*,
Cc1cc(N/C(=N\S(=O)(=O)c2ccc(F)cc2F)c2ccccc2)no1,-3,16,1,9,-13,-4,·,
COc1ccc(-c2ccc3c(c2)S(=O)(=O)c2cccc(C(=O)NC4CCCCC4)c2C3=O)cc1OC,·,6,-3,·,14,-7,·,
COc1cccc(/C=C/C(=O)Nc2cccc(C(C)=O)c2)c1OC,-10,-20,-1,24,-2,-5,·,
COc1ccc(CCNc2ncnc3sccc23)cc1OC,1,26,95*,2,2,111*,80*,
O=C(Nc1ccncc1)c1ccc2c(c1)C(=O)N(C1CCCCC1)C2=O,2,-2,91*,0,6,-4,97*,
C=CCN1C(=O)N(CC=C)c2cccc3cccc1c23,14,6,1,7,-17,-2,·,
Cc1ccc(C)c(Sc2ccc(NC(=O)CCN3C(=O)NC4(CCCC4)C3=O)cc2)c1,·,35,0,·,·,11,·,
Cc1ccc(NC(=O)C(C)N2C(=O)c3ccccc3C2=O)cc1C (configuration not stated),-4,1,0,-30,-15,-4,·,
CCOC(=O)c1c(C)[nH]c(C)c1S(=O)(=O)NC(C)Cc1ccco1 (configuration not stated),1,21,1,4,5,0,·,
COc1ccc(C(=O)OCC(=O)NC(=O)NCc2ccccc2)cc1[N+](=O)[O-],·,-9,-2,·,·,0,·,
O=C(Nc1cccc(Cl)c1)Nc1cc(S(=O)(=O)N2CCOCC2)ccc1N1CCCC1,-3,11,87*,-2,-1,7,75*,
CCN(CC)C(=O)CSc1nc2ccccc2c(=O)[nH]1,-4,-4,66*,30,-7,1,-1,MPTP swell DR=>100;MPTP counter DR=>80
Cc1ccc(-c2csc(NC(=O)C[n+]3cc(-c4ccccc4)n4c3CCC4)n2)cc1,20,18,2,3,3,10,·,
